Here are results for 23 compounds from PubChem BioAssay (NCATS).

The target in test [1] is Aldehyde dehydrogenase 1A1 (Homo sapiens) (UniProt P00352). The experiment in a line: qHTS for Inhibitors of the Aldehyde Dehydrogenase Family (ALDH1A1) Confirmatory screens (AID 2061316). Also: nearly all actives have a fitted effect of over 65% in size.
Test [2] has as its target Retinaldehyde dehydrogenase 3 (Homo sapiens) (UniProt P47895). The experiment in a line: qHTS for Inhibitors of the Aldehyde Dehydrogenase Family (ALDH1A3) Primary screen (AID 2061315).
A short description of test [3]: BET inhibitor-based combinations targeting novel dependencies in MECOM-rearranged (r) AML: SET-2 cell line (AID 2202231). Also: nearly all actives have a fitted effect of over 35% in size.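 As to viability: plate controls were DMSO treated cells for no effect and wells without cells for full effect.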 To be noted: SET-2 AML cells viability, CellTiter-Glo luminescence, 48 h; viability: hits give low values, concentration not given here. The method in brief:
(§1)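 AML cell lines seeded at 500 cells/well, treated with 11-point dose curves for 48 h. Viability by CellTiter-Glo luminescence, normalised to DMSO and empty wells; activity expressed as AUC and per-cell-line Z-transformed AUC.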

Test [4] in a line: BET inhibitor-based combinations targeting novel dependencies in MECOM-rearranged (r) AML: OCI-AML3 cell line (AID 2202232). Also: nearly all actives have a fitted effect of over 35% in size. To be noted: Potency: OCI-AML3 viability. Summed up:
as §1

Test [5] can be described thus: BET inhibitor-based combinations targeting novel dependencies in MECOM-rearranged (r) AML: MV-4-11 cell line (AID 2202233). Also: nearly all actives have a fitted effect of over 45% in size. The method in brief: (§2)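 Cells at 500/well were exposed for 48 hr to MIPE v5.0 drugs as 11-point dose curves. Viability was read by CellTiter-Glo luminescence and normalized to DMSO and empty-well controls. Activity was expressed as AUC and per-cell-line Z-AUC.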

Test [6] is described as follows: BET inhibitor-based combinations targeting novel dependencies in MECOM-rearranged (r) AML: HNT-34 cell line (AID 2202234). Also: nearly all actives have a fitted effect of over 35% in size. Summed up:
as §2

Test [7] is described as follows: BET inhibitor-based combinations targeting novel dependencies in MECOM-rearranged (r) AML: UCSD-AML1 cell line (AID 2202235). Also: nearly all actives have a fitted effect of over 40% in size. The method in brief: as §2
Test [8] is described as follows: BET inhibitor-based combinations targeting novel dependencies in MECOM-rearranged (r) AML: AML-191 cell line (AID 2202236; also: nearly all actives have a fitted effect of over 35% in size). The method in brief: as §1
Test [9] can be described thus: BET inhibitor-based combinations targeting novel dependencies in MECOM-rearranged (r) AML: AML-194 cell line (AID 2202237; also: nearly all actives have a fitted effect of over 40% in size). Summed up: as §1

Records with an inconclusive call do not appear. A number with no mark means an inactive call. Calls of active or inactive are those of the source. Calls follow the shape of the dose curve; as a rule, active = well fitted curve in the direction sought with a large enough effect; inconclusive = small, poorly fitted or top-dose-only effect, or another doubt; inactive = no such curve, though single readings can be large; an effect the other way counts as inactive or inconclusive.
Potency is read from the fitted curve at half-maximal effect.

With `Cc1ccnc(N(C)C(=S)N2CCN(c3cccc(C(F)(F)F)c3)CC2)c1`, the Potency in [1] is 11300 nM (active).

In the case of `COc1ccc(-c2cc(C(O)C3CCCCN3)c3ccccc3n2)cc1` (configuration not stated), in [2], the Potency result is “inactive”. Further, the Potency in test [3] was 14800 nM (active); in test [4], 20900 nM (active); in [5] it was 2950 nM (active); in [6] it was 13200 nM (active); in [7] it was 9340 nM (active); in [8] it was 14800 nM (active). In addition, the Potency in [9] was 11800 nM (active).

Turning to `C=CC(=O)N1C[C@H](Nc2ncnc3[nH]ccc23)CC[C@@H]1C`, in [3], the viability was 94.9%.

Take `C[C@H]1CC2[C@@H]3CCC4=CC(=O)C=C[C@]4(C)[C@@]3(F)[C@@H](O)C[C@]2(C)[C@@]1(O)C(=O)CO` (some centres not stated): the viability in test [3] is 115%. For the same compound, the Potency entry in test [4], in test [5] and in [6] was “inactive” throughout.

For the compound `CCOC(=O)C1=CCCCC1S(=O)(=O)Nc1ccc(F)cc1Cl` (configuration not stated), the Potency in test [3] is 20900 nM (active).

With `CC1=C2[N-][C@H]([C@H](CC(N)=O)[C@@]2(C)CCC(=O)NC[C@@H](C)OP(=O)([O-])O[C@H]2[C@@H](O)[C@@H](n3cnc4cc(C)c(C)cc43)O[C@@H]2CO)[C@]2(C)N=C(C(C)=C3N=C(C=C4N=C1[C@@H](CCC(N)=O)C4(C)C)[C@@H](CCC(N)=O)[C@]3(C)CC(N)=O)[C@@H](CCC(N)=O)[C@]2(C)CC(N)=O.O.[Co+2]`, the viability in test [3] is 95.1%.

Regarding `C[C@H]1COCCN1c1cc(C2(S(=O)(=O)C3CC3)CC2)nc(-c2ccc(NC(=S)NCCO)cc2)n1`, the Potency in test [3] was 417 nM (active); in [4], 833 nM (active); in test [5] it was 93.4 nM (active); in test [6] it was 105 nM (active); in [7], 10.5 nM (active).

Consider `C[C@H](O)[C@@H]1C(=O)N2C(C(=O)O)=C(S[C@@H]3CN[C@H](CNS(N)(=O)=O)C3)[C@@H](C)[C@@H]12`, for which the Potency result in [2], in test [4], in test [6] and in test [8] was “inactive” in each case. Further, the viability in test [3] was 118%.

Take `OCCn1cc(-c2ccc3c(c2)CC/C3=N\O)c(-c2ccncc2)n1`: the viability in test [3] is 102%. Besides, the Potency in test [4] is 2350 nM (active).

As to `CN(C)c1ccc(-c2nc3ncc(Cl)c(N4CCN(CC(=O)Nc5nccs5)CC4)c3[nH]2)cc1`, in test [2], the Potency result is “inactive”. Also, the viability in test [3] is 105%. Besides, the Potency in test [4] was 1620 nM (active).

With `Cc1ccc(NC(=O)Nc2nnc(Sc3ncnc4cc(OCCCN5CCOCC5)ccc34)s2)cc1`, the viability in [3] was 111%. For the same compound, the Potency was 14800 nM (active) in test [4] and 16.6 nM (active) in test [5].

As to `N#C/C(=C\c1ccc(O)c(O)c1)C(=O)NCc1ccccc1`, the Potency in test [3] is 14800 nM (active); in test [4] it was 5900 nM (active); in test [5] it was 14800 nM (active).

Take `COc1ccc(Oc2cc(NCCC(F)(F)F)c3ncc(-c4ccc(C(=O)NC5CC5)c(C)c4)n3n2)c(F)c1F`: the viability in test [3] is 80.2%. Besides, the figures for the Potency in [4], in [5] and in [6] were 23.5 nM (active), 66.1 nM (active) and 417 nM (active), respectively.

For `Cc1[nH]c(/C=C2\C(=O)Nc3ccccc32)c(C)c1CCC(=O)O`, in [3], the viability was 83.1%. Besides, the Potency in [4] was 20900 nM (active); in [5], 13200 nM (active).

In the case of `Cn1nccc1Nc1nccc(-c2cc3c(s2)C(C)(C)N(CCN2CCOCC2)C3=O)n1`, the viability in test [3] was 105%. In addition, the figures for the Potency in test [4], in test [5] and in test [6] were 1320 nM (active), 4170 nM (active) and 6610 nM (active), respectively.

In the case of `CN(C)c1ccc(Nc2nc(N)n(C(=O)c3c(F)cccc3F)n2)cc1`, the Potency in [2] is 14100 nM (active); in test [3] it was 18600 nM (active); in test [5] it was 4170 nM (active); in test [6] it was 14800 nM (active); in test [7] it was 2630 nM (active); in test [8] it was 18600 nM (active).

Take `Cn1cc(/C=C2\C(=O)Nc3cccnc32)c2ccccc21`: the viability in test [3] is 86.8%.

On to `CN(CCO)C1CCN(c2ccc(Nc3ncc4c5ccnc(F)c5n(C5CCCC5)c4n3)nc2)CC1`, for which the Potency is 2040 nM (active) in test [3], 182 nM (active) in test [4], 129 nM (active) in test [5] and 1820 nM (active) in [6].

As for `CN(Cc1ccccc1)C(=O)c1ccc(S(=O)(=O)Nc2ccccc2)cc1`, the Potency result in [2], in test [4], in test [7], in test [8] and in test [9] was “inactive” throughout. In [3], the viability is 103%.

As to `N#Cc1cccnc1N1CCN(C(=O)c2cccc(Cc3n[nH]c(=O)c4ccccc34)c2)CC1`, the Potency in test [3] is 296 nM (active); in test [4], 166 nM (active); in test [5], 59 nM (active); in test [6] it was 37.2 nM (active).

Consider `C=CCNC1=C2CC(C)CC(OC)C(O)C(C)/C=C(\C)C(OC(N)=O)C(OC)/C=C/C=C(\C)C(=O)NC(=CC1=O)C2=O` (configuration not stated), for which the Potency is 8330 nM (active) in test [3]; 662 nM (active) in [4]; 166 nM (active) in [5]; 3320 nM (active) in [6]; 1320 nM (active) in test [7].

Consider `CC1(C)SCCN(S(=O)(=O)c2ccc(OCC#CCO)cc2)[C@H]1C(=O)NO`, for which the viability in [3] was 96.5%. Besides, in [4], the Potency entry is “inactive”.

In the case of `CC1Cc2ccccc2N1C(=O)Cc1nc(N2CCOCC2)cc(=O)[nH]1` (configuration not stated), in test [3], the viability is 99.9%.

By viability is commonly meant a read-out of living cells in per cent, often relative to untreated cells.
